# From PubChem
# NSD2 HMT inh = inhibitors of human histone methyltransferase NSD2; O96028; inhibition, % at 12.5 µM; AID 743445; 0.54% of 310,000 active; NSD2 peptide methylation, AlphaScreen, 120 min; in the data active = inhibition above about 50%
# Target sequence (O96028 whole entry, looked up): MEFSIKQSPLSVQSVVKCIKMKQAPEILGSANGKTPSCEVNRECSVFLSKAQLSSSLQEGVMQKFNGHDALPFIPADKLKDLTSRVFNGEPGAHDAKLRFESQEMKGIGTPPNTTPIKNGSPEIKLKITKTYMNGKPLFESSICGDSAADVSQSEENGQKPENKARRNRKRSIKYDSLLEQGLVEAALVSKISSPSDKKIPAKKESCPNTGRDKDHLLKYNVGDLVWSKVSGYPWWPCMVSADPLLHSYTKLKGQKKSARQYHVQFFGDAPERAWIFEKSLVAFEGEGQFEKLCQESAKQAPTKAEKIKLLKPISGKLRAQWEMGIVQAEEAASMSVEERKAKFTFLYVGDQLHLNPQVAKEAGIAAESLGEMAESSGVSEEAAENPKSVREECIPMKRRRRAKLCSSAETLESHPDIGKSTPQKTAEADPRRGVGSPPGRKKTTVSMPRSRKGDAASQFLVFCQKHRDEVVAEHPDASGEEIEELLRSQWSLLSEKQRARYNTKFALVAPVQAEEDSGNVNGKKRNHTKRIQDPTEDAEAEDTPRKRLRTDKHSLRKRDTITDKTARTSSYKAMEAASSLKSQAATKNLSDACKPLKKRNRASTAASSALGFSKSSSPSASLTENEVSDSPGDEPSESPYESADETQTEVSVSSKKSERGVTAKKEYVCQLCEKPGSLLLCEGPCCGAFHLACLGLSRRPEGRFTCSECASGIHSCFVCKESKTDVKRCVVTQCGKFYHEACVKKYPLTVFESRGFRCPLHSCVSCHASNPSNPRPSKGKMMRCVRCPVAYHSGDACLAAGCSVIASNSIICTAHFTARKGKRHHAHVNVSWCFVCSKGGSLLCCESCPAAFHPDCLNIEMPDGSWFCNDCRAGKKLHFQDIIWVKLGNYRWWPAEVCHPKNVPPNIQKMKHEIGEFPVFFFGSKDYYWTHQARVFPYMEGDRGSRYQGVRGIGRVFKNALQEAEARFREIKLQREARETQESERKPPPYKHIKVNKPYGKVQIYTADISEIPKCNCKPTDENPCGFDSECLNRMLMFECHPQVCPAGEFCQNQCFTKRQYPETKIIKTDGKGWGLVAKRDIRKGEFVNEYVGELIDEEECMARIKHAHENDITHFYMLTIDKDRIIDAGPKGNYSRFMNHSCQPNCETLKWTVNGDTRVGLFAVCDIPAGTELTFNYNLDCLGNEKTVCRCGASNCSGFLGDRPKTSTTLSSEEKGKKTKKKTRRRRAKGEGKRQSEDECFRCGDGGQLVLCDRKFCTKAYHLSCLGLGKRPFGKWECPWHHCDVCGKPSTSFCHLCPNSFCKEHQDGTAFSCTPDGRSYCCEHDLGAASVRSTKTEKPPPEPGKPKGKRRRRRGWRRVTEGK
# PglD DTNB = blocks C. jejuni PglD acetyltransferase activity. 0.098% of 360,000 active. purified PglD enzyme, DTNB colorimetric CoA detection. inhibition, % at 12.5 µM. AID 602405; in the data active = inhibition above about 16%, passing the limit was not always enough
# C2C12 statin = suppressors of simvastatin-induced myotoxicity in C2C12 myotubes; AID 602340; rescue of ATP level, % at 7.49 µM; ATP luminescence, 48 h; scaled: DMSO 0, geranylgeraniol control 100; 0.78% of 330,000 active;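 active = mean ATP rescue above about 67%, or every replicate alone reaching that limit, limit read from the data, passing the limit was not always enough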;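 note: myotubes were challenged with 10 µM simvastatin during compound exposure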
# miR-122 sensor = miR-122 inhibition in Huh7 cells | Huh7 miR-122 Renilla luciferase sensor, 48 h; neutral wells = 0, positive control = 100 | 0.3% of 340,000 active | activation (reporter increase), % at 12.5 µM;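 active = mean replicate activation score at least 90 and every replicate individually at or above 90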;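 note: higher luciferase means less miR-122 activity so hits act as miR-122 inhibitors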
# * hit, by the source's call; nt = no result shown; [ ] = remark or other dose. Only some compounds are listed: those with a hit (about 1.2% of all), similar ones and a draw of the others.
SMILES,NSD2 HMT inh,PglD DTNB,C2C12 statin,miR-122 sensor
CCOCCCNc1nc2c(-c3ccccc3)nnn2c2ccccc12,nt,7,88*,0
Cn1nnc2c(sc3nc(N4CCOCC4)c4c(c32)CCCC4)c1=O,nt,1,118*,-7
Cc1cc(=O)[nH]c(SCC(=O)Nc2ccc(F)cc2)c1C#N,-2,0,nt,7
COc1cc(S(=O)(=O)N2CCN(c3ccccc3)CC2)ccc1Cl,-2,3,0,0
COc1ccc(NC(=O)N(C)C[C@H]2Oc3ccc(NC(=O)C4CCCCC4)cc3C(=O)N([C@H](C)CO)C[C@H]2C)cc1,nt,3,10,13[16.7 µM]
Cc1cccc(OCCCn2c(CO)nc3ccccc32)c1,-1,-2,17,27
CNC[C@@H]1OCCCC[C@H](C)Oc2ccc(NC(=O)C3CCCCC3)cc2C(=O)N([C@@H](C)CO)C[C@@H]1C,nt,nt,-12,8[16.7 µM]
Cc1nn(C)cc1/C=N/n1nnnc1N,-2,1,107*,-4
O=C(CSc1nc(-c2ccco2)cc(C(F)(F)F)n1)N1CCSCC1,4,2,86*,2
O=C(O)CC1NC(=S)N(Cc2ccccc2)C1=O (configuration not stated),7,-1,-5,-1
C[C@H](CO)N1C[C@H](C)[C@H](CN(C)Cc2ccc(-c3ccccc3)cc2)Oc2ccc(NC(=O)CCCCCC(=O)Nc3ccccc3N)cc2CC1=O,nt,-4,25,23[16.7 µM]
C[C@@H]1CN([C@H](C)CO)C(=O)CCCn2cc(nn2)CO[C@@H]1CN(C)S(=O)(=O)c1cccs1,nt,3,4,-2[16.7 µM]
O=C(C[C@H]1CC[C@@H]2[C@H](COC[C@H](O)CN2C(=O)c2ccncc2)O1)NCc1cc(F)cc(F)c1,nt,1,-5,4[16.7 µM]
O=C(O)CSc1nc2c(c(=O)[nH]1)CCCC2,5,nt,nt,nt
COc1ccc(-c2c3c(nc4sc5c(=O)[nH]c(C)nc5c24)CCC3)cc1,0,-1,nt,-8
Cc1cc(S(=O)(=O)Nc2cc(C)c(O)c(C)c2)c(C)s1,2,2,42,196*
O=c1[nH]c(N2CCOCC2)nc2c1CCCC2,-5,-4,117*,1
CC(NCc1ccc2c(c1)OCO2)C(=O)NC1CCCc2ccccc21 (configuration not stated),-1,9,99*,1
O=C(CCc1nc2ccccc2s1)N1CCN(S(=O)(=O)c2cccs2)CC1,-1,-2,-17,-2
Cc1ccnc(NCc2cc(C)ccc2O)c1,-2,-3,3,211*
Cn1cc(-c2ccccc2C(N)=O)c(=O)c2cc(Cl)ccc21,20,6,5,0
CC(C)NC(=O)N(C)C[C@H]1Oc2ccc(NC(=O)C3CCCCC3)cc2C(=O)N([C@H](C)CO)C[C@H]1C,nt,6,10,1[16.7 µM]
CO[C@H]1CN(C)C(=O)c2cc(NC(=O)NC(C)C)ccc2OC[C@H](C)NC[C@@H]1C,nt,1,-1,-14[16.7 µM]
COc1ccc(NC(=O)c2cccc(S(=O)(=O)Nc3ccc(Br)cc3)c2)cn1,-1,nt,-8,103*
CCC(=O)c1cc2c(cc1NC(=O)c1ccc(C)cc1)OCCO2,-1,nt,-40,2
SMILES,NSD2 HMT inh,PglD DTNB,C2C12 statin,miR-122 sensor
Cc1nc(N)sc1-c1csc(N(C)c2ccc(O)cc2)n1,-3,6,94*,2
CC(=O)c1ccc(N2CCN(C(=O)Cn3cnc(S(=O)(=O)N4CCCCC4)c3)CC2)cc1,-5,-2,98*,-1
Cc1cc(OC(C)C(=O)N(Cc2ccco2)C2CCS(=O)(=O)C2)cc(C)c1Cl (configuration not stated),nt,6,23,-10
C(=N\c1nccs1)/c1cccnc1,-2,0,112*,-3
O=C(CC1C(=O)NCCN1C(=O)c1ccc([N+](=O)[O-])cc1)Nc1ccc(F)cc1 (configuration not stated),-5,-1,101*,-6
CC1CCCC(C)N1/N=C/c1ccc(O)c(O)c1 (configuration not stated),60*,1,8,-5
CC=Cc1ccc2n(c1=O)C[C@@H]1[C@@H](CO)[C@H](C(=O)N(C)C)N(CC3CC3)[C@H]21 (mixture of isomers),nt,-3,-2,-7[16.7 µM]
CNC(=O)NC(=O)COC(=O)c1n[nH]c2ccccc12,35,-4,-6,-4
COc1ccc(OC)c(NC(=O)Nc2ccc(Cl)cc2)c1,nt,1,-10,7
Cc1ccc(S(=O)(=O)Nc2cccc3c2O[C@@H](CN(C)Cc2ccc(C(F)(F)F)cc2)[C@H](C)CN([C@H](C)CO)C3=O)cc1,nt,1,101*,75[16.7 µM]
COC(=O)c1ccc(C)c(NS(=O)(=O)c2ccc(OC)c(OC)c2)c1,-2,2,-8,131*
C[C@@H]1CN([C@H](C)CO)C(=O)Cc2cc(NC(=O)CCCCCC(=O)Nc3ccccc3N)ccc2O[C@H]1CN(C)CC1CC1,nt,2,7,-8[16.7 µM]
S=C(NN=C(C1CC1)C1CC1)Nc1ccccc1,-1,-4,142*,3
